# Measured values from PubChem BioAssay.
# Records with an inconclusive call do not appear. Active and inactive are the calls of the source.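 Rule for the calls, unless noted: active = binding below the plate cutoff, the plate median minus 3 SD, with a reading above zero; inconclusive = below the plate cutoff but reading exactly zero; inactive = the rest.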
# Tests used:
# [1] = rapamycin-like changes in RPL19A-GFP expression – cell-based, S. cerevisiae, multiplex flow cytometry, primary screen (AID 1862; in the data active = percent of DMSO control GFP below about 86%;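 note: lower values mimic rapamycin by blocking the RPL19A rise seen in DMSO cells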); details: S. cerevisiae RPL19A-GFP strain, flow cytometry fluorescence, 3 h; at 10 µM; stronger effect = lower value
# [2] = TOR pathway GLN3 branch reporter MEP2-GFP changes – S. cerevisiae, multiplex flow cytometry, primary screen (AID 1867;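 active = GFP response, as percent of the DMSO control, above the screen-wide mean plus 3 SD, about 139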;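 note: median GFP channel fluorescence of barcode-gated MEP2-GFP cells measured by flow cytometry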); details: S. cerevisiae MEP2-GFP strain, 3 h, at 10 µM, stronger effect = higher value, 100% means same as DMSO wells
# [3] = TOR pathway RTG branch CIT2 reporter changes – S. cerevisiae, GFP fusion, multiplex flow cytometry, primary screen (AID 1870;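 active = percent response above a set limit, the screen-wide mean plus 3 SD, cut at about 130% in these data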;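 note: barcoded CIT2-GFP strain pooled with four other GFP strains with rapamycin as positive control; median GFP fluorescence per well over plate mean of DMSO wells so 100% = DMSO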); details: S. cerevisiae CIT2-GFP expression, 3 h, at 10 µM, stronger effect = higher value
# [4] = TOR pathway LAP4-GFP level changes – S. cerevisiae, multiplex flow cytometry, primary screen (AID 1873;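 active = GFP signal, as percent of the solvent control, above the screen mean plus 3 SD, about 149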); details: S. cerevisiae LAP4-GFP expression, 3 h, at 10 µM, stronger effect = higher value
# [5] = yeast AGP1-GFP level changes, GLN3 branch – cell-based, multiplex flow cytometry, S. cerevisiae, primary screen (AID 1887;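 active = GFP signal above the screen-wide mean plus 3 SD, that is over about 124.5% of the solvent control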;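 note: AGP1-GFP fusion strain of S. cerevisiae within a five-strain barcoded multiplex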); details: 3 h, at 10 µM, stronger effect = higher value
# [6] = reduced mouse 2C T cell binding to pMHC/ICAM-1 vesicles – MLPCN validation set, flow cytometry, LFA-1/ICAM-1 modulator project, pilot screen (AID 2523;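 active = response below a set limit, under 55% cells CD8-positive and vesicle-bound, and CD8 cells' 90th-percentile brightness under 279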;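 for vesicle binding response: mean PE anti-B7-1 fluorescence of CD8+ cells relative to row control; 100% = QL9-loaded vesicles with DMSO vehicle in the same plate row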); details: 2C mouse CD8+ T cells, at 7 µM, stronger effect = lower value; double positive events: measured here: CD8+/vesicle+ event percentage
# [7] = molecular target: Integrin beta-1 (Homo sapiens) + Integrin alpha-4 (Homo sapiens) (UniProt P13612+P05556); test: alpha4beta1 integrin LIBS antibody binding reduction – U937 cells, HUTS-21 mAb, flow cytometry, validation set, VLA-4 allosteric modulator project, pilot screen (AID 2674;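 active = inhibition above 50%, about 3 SD of the validation set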;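 note: antibody binding induced by the VLA-4 ligand LDV present at three times its Kd; 0% = LDV ligand with antibody and no compound and 100% = antibody without LDV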); details: HUTS-21 LIBS mAb binding, at 6.7 µM, stronger effect = higher value, binding induced by LDV ligand
# [8] = calorie-restriction mimetic ROS inhibitors, yeast – validation compound set, pilot screen (AID 2706;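 active = superoxide response below 65% of plate, a cut near 3 SD across the whole screen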;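 note: yeast exposed to compound for one week at 30 degrees C before staining; 100% = mean of all compound wells on the same plate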); details: S. cerevisiae aging, superoxide DHE fluorescence; at 10 µM; stronger effect = lower value
# [9] = molecular target: Beta-adrenergic receptor kinase 1 (Homo sapiens) (UniProt P25098); test: GRK2 binders displacing RNA aptamer, biochemical, validation, human GRK2, bead flow cytometry (AID 488806;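 active = aptamer binding inhibition above 30%, about 3 SD of noise from non-fluorescent compounds; inactive = inhibition at or below 30%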); details: bead-bound GRK2, FAM-aptamer displacement, at 10 µM, stronger effect = higher value
# [10] = molecular target: Beta-2 adrenergic receptor (Homo sapiens) (UniProt P07550); test: agonist-induced loss of surface beta2AR – cell-based, FAP fluorogen, flow cytometry, validation set, pilot screen (AID 504459;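 active = percent response above 42, roughly 3 SD of non-fluorescent test compounds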;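 note: agonist-driven loss of surface beta2AR via internalization measured by FAP dye flow cytometry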); details: Am2.2-beta2AR cells, at 10 µM, stronger effect = higher value
# [11] = molecular target: AP-2 complex subunit beta (Homo sapiens) (UniProt P63010); test: beta-arrestin/AP2 interaction blockers – biochemical, validation set, GST-AP2 beads, flow cytometry, pilot screen (AID 504541;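 active = inhibition above 54%, about 3 SD of non-fluorescent compounds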;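 note: AP2 carries R879A mutation and is captured from E. coli lysate; bead-bound FITC arrestin peptide fluorescence measuring arrestin peptide binding to AP2; 0% = DMSO wells and 100% = excess unlabeled arrestin peptide control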); details: FITC arrestin peptide, at 10 µM, stronger effect = higher value, AP2 beta2 appendage fragment, R879A mutant
# [12] = cytosolic pH regulators acting via V-ATPase – S. cerevisiae, pHLuorin, HTS validation (AID 504600; in the data active = response above about 15%;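 note: plate controls were DMSO for no effect and reference compound for full effect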); details: V-ATPase proton transport, at 10 µM, stronger effect = higher value
# [13] = system: anti-desmoglein-3 scFv antibody binding to human DSG3; test: blockers of pathogenic pemphigus antibody–desmoglein-3 binding – biochemical, validation compound set, bead-based, flow cytometry, pilot screen (AID 588368); details: Protein G beads, DSG3-Fc, scFv-GFP binding, at 10 µM, stronger effect = lower value;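 note: signal is the median channel fluorescence of bead-bound GFP antibody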
# [14] = Nile Red efflux blockade in pump-expressing yeast – validation compound set, multiplex, phenotypic, pilot screen (AID 588506;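 active = efflux inhibition above 0.42, the validation set average plus 4 SD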;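 note: Nile Red retained in cells so higher fluorescence means more efflux inhibition; 0 = negative control wells and 1 = enniatin B 25 µM full block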); details: S. cerevisiae pump-expressing triplex, Nile Red efflux flow cytometry; at 10 µM; stronger effect = higher value; the pumps come from Candida albicans
# [15] = molecular target: ATP-binding cassette sub-family B member 6 (Homo sapiens) (UniProt Q9NP58); test: blockers of ABCB6-driven porphyrin uptake – K562-ABCB6 cells, flow cytometry, validation set, pilot screen (AID 588550;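 active = inhibition above the screen-wide mean plus 3 SD, about 51%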;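 note: 0% = DMSO wells and 100% = benzethonium chloride 70 µM positive control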); details: K562-ABCB6 porphyrin accumulation, 1 h, at 10 µM, stronger effect = higher value
# [16] = AML differentiation inducers, ER-HoxA9 marrow cells – cell-based, GFP/MAC1 double positive, flow cytometry, validation set, primary screen (AID 588685;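 active = differentiation response of at least 50%, scaled between solvent and reference control, from cells with both markers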;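 note: compound exposure lasts four days before antibody staining and flow analysis; 0% = DMSO wells and 100% = 5 µM fulvestrant positive control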); details: stronger effect = higher value, normalized: vehicle 0, fulvestrant 100
# Beta-2 adrenergic receptor (Homo sapiens), sequence (P07550 whole entry, looked up): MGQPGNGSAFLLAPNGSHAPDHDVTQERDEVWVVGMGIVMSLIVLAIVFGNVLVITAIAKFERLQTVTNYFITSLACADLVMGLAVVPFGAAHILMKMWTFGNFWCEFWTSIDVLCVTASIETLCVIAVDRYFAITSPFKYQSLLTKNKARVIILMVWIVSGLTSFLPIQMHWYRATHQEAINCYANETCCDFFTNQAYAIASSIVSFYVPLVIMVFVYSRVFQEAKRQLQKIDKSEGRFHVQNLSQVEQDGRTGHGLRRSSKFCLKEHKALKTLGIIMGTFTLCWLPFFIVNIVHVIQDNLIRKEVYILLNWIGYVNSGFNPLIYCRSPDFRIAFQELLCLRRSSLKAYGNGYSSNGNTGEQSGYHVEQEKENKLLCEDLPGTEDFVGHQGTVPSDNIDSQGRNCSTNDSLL
# ATP-binding cassette sub-family B member 6 (Homo sapiens), sequence (Q9NP58 whole entry, looked up): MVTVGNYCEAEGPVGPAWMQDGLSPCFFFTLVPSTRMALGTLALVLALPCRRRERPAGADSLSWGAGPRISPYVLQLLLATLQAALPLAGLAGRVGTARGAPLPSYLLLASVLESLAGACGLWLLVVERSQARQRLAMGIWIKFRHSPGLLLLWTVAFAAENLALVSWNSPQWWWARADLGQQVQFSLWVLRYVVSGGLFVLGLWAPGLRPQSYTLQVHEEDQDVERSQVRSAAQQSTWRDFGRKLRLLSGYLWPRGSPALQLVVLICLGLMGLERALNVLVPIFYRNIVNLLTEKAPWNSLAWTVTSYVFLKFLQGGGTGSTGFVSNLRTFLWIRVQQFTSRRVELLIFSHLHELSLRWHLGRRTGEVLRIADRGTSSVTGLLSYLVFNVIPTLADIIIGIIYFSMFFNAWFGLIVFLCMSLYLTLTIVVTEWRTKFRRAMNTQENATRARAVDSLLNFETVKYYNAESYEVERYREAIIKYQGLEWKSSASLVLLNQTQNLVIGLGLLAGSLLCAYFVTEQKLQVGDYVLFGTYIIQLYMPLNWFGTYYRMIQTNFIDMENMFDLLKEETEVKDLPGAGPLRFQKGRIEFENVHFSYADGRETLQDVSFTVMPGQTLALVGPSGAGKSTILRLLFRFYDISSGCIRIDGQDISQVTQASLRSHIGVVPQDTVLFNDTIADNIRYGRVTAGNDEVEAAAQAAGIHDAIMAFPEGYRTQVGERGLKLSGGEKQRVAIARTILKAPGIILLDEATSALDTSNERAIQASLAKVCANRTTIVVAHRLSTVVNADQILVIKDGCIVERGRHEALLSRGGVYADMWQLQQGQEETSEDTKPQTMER
# Integrin beta-1 (Homo sapiens) + Integrin alpha-4 (Homo sapiens), sequence (P05556 whole entry, looked up): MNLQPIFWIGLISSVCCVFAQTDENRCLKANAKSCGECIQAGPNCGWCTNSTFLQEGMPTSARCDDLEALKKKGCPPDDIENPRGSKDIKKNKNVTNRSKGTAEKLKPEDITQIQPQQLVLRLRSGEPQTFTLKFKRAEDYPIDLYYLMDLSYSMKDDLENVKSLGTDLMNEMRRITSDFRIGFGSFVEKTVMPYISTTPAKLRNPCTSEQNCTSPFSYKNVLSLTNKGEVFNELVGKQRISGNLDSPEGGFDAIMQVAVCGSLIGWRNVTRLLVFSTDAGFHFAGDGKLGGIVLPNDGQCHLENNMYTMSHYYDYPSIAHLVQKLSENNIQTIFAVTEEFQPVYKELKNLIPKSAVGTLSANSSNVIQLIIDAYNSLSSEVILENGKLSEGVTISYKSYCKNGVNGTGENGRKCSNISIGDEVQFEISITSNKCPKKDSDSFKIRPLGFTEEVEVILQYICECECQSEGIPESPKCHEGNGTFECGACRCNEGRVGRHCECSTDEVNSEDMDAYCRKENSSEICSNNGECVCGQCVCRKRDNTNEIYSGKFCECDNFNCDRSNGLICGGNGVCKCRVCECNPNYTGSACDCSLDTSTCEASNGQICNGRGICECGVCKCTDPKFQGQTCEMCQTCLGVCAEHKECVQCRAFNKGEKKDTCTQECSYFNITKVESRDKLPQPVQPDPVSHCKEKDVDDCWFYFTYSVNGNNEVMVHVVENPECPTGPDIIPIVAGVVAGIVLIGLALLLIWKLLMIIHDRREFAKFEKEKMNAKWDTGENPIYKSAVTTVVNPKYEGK
# Integrin beta-1 (Homo sapiens) + Integrin alpha-4 (Homo sapiens), sequence (P13612 whole entry, looked up): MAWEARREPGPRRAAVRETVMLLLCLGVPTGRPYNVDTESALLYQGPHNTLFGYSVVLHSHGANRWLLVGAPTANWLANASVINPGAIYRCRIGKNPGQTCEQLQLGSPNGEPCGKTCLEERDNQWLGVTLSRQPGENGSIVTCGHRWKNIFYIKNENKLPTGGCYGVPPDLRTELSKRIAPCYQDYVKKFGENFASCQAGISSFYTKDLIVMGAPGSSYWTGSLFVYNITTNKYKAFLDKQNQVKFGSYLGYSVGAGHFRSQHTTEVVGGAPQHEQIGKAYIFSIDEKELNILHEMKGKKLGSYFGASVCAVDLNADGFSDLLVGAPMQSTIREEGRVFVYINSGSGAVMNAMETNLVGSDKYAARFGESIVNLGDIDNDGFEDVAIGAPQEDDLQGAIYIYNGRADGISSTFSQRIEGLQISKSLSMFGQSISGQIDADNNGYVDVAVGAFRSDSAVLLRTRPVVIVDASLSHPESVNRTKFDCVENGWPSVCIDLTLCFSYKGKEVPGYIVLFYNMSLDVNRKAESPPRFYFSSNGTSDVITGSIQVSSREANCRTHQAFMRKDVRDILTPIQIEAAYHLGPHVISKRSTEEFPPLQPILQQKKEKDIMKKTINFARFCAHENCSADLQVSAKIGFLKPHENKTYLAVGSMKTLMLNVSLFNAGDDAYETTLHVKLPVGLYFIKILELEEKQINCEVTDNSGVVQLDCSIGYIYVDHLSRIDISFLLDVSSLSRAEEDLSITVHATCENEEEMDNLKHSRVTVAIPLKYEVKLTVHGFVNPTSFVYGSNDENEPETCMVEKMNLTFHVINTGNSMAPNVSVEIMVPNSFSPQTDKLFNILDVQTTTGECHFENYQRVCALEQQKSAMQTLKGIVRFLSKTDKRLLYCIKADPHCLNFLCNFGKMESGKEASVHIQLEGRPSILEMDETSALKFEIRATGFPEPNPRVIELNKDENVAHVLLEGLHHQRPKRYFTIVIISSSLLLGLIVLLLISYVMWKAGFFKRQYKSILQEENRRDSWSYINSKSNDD
# Beta-adrenergic receptor kinase 1 (Homo sapiens), sequence (P25098 whole entry, looked up): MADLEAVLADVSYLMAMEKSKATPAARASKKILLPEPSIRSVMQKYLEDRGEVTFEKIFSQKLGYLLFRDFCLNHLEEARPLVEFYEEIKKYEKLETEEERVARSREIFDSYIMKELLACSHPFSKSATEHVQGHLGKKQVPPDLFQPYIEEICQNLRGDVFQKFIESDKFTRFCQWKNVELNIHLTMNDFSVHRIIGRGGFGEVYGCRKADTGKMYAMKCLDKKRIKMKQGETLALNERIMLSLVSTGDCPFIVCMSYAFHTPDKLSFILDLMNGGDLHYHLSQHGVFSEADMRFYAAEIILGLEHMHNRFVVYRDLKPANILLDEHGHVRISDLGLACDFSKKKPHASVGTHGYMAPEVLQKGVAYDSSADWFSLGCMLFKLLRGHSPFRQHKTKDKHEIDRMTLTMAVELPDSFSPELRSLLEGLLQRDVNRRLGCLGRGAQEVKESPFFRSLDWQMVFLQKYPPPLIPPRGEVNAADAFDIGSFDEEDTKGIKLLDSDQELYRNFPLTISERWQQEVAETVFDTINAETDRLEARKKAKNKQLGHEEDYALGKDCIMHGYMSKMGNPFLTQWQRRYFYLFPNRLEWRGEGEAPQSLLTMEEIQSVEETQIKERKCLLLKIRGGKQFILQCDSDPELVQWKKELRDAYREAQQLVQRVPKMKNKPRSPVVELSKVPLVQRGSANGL
# AP-2 complex subunit beta (Homo sapiens), sequence (P63010 whole entry, looked up, the tested form may be a part, one chain of several): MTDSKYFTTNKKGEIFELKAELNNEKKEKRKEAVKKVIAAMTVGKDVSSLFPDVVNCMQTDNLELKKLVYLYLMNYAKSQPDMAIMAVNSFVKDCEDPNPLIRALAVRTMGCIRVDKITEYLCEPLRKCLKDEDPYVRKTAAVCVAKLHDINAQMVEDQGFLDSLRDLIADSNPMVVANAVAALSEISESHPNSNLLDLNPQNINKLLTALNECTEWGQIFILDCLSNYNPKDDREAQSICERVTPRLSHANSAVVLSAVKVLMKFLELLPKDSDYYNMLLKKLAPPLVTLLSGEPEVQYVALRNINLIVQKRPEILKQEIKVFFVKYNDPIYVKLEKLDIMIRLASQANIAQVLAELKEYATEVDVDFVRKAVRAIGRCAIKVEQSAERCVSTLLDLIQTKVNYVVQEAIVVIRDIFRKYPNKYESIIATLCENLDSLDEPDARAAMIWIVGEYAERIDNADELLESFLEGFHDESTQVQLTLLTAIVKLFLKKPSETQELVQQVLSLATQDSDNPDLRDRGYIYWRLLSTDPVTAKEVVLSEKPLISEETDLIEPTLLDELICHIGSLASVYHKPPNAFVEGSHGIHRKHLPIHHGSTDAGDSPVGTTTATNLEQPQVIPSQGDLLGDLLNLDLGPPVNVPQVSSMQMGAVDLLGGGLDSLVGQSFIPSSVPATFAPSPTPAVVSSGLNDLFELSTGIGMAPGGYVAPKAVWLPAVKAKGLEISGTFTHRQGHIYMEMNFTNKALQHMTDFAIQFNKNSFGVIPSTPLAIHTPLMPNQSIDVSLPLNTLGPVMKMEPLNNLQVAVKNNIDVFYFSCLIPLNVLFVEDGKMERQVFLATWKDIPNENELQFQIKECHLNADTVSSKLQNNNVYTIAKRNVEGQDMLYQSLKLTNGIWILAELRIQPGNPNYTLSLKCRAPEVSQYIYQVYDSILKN
Structure (SMILES),percent of DMSO control GFP [1],GFP response vs DMSO [2],percent response of DMSO control [3],GFP response vs DMSO [4],"GFP response, % of DMSO [5]",double positive events [6] [%],vesicle binding response [6],inhibition [7],superoxide response (% of plate) [8],aptamer binding inhibition [9],response [10],inhibition [11],response [12],binding (% of control) [13],efflux inhibition (fraction of control) [14],inhibition [15],differentiation response [16]
CC(=O)NS(=O)(=O)c1ccc(N)cc1,98.6% (inactive),101% (inactive),97% (inactive),101% (inactive),104% (inactive),62.3,335% (inactive),0.59% (inactive),101% (inactive),2% (inactive),-16.2% (inactive),-0.64% (inactive),0.06% (inactive),103% (inactive),0.04 (inactive),5% (inactive),-3.02% (inactive)
NC(N)=NC(=O)Cc1c(Cl)cccc1Cl,103% (inactive),110% (inactive),97.8% (inactive),99.9% (inactive),101% (inactive),64.6,197% (inactive),-4.6% (inactive),109% (inactive),-1% (inactive),-1.1% (inactive),18% (inactive),-2.92% (inactive),98.2% (inactive),-0.01 (inactive),18% (inactive),-2.69% (inactive)
CC12CCC(C(=O)NCc3ccccn3)(OC1=O)C2(C)C (stereo not given),102% (inactive),103% (inactive),103% (inactive),98% (inactive),103% (inactive),61.8,167% (inactive),1.59% (inactive),92.4% (inactive),0% (inactive),-3.72% (inactive),6.09% (inactive),-2.31% (inactive),104% (inactive),-0.24 (inactive),33% (inactive),5.67% (inactive)
Cc1ccc2c(c1)C(C)(C)[C@]1(C)NC(=O)CCN21,94.2% (inactive),109% (inactive),92% (inactive),115% (inactive),105% (inactive),65.2,212% (inactive),-25% (inactive),99.4% (inactive),7% (inactive),29.6% (inactive),-1% (inactive),-1.48% (inactive),98% (inactive),-0.28 (inactive),9% (inactive),2.4% (inactive)
O=C1CC[C@@H](CN(Cc2ccccc2)Cc2cn[nH]c2-c2cc3ccccc3o2)N1,101% (inactive),108% (inactive),99.6% (inactive),110% (inactive),114% (inactive),63.1,198% (inactive),-4.52% (inactive),93.3% (inactive),5% (inactive),40.3% (inactive),2.07% (inactive),3.87% (inactive),101% (inactive),0.38 (inactive),1% (inactive),-7.94% (inactive)
CCC(C(=O)Nc1ccc2c(c1)OCCO2)c1ccccc1 (stereo not given),103% (inactive),103% (inactive),101% (inactive),113% (inactive),110% (inactive),58.6,143% (inactive),8.29% (inactive),96.9% (inactive),-1% (inactive),3.82% (inactive),3.98% (inactive),-0.08% (inactive),101% (inactive),-0.03 (inactive),-7% (inactive),-10.4% (inactive)
CC(C)CCC1(CCNC(C)c2cccs2)CCOC(C)(C)C1 (stereo not given),102% (inactive),108% (inactive),97.8% (inactive),93.3% (inactive),101% (inactive),58.8,1220% (inactive),-6.68% (inactive),96.5% (inactive),0% (inactive),8.29% (inactive),1.09% (inactive),-1.06% (inactive),98.5% (inactive),-0.17 (inactive),2% (inactive),1.22% (inactive)
CN(C)CCOC(c1ccccc1)c1ccccc1,94.4% (inactive),123% (inactive),115% (inactive),87.5% (inactive),89.4% (inactive),43.1,107% (inactive),1.61% (inactive),96.7% (inactive),-1% (inactive),-13.1% (inactive),29.6% (inactive),-7.12% (inactive),98% (inactive),0.52 (active),2% (inactive),1.64% (inactive)
Cc1nnc(NS(=O)(=O)c2ccc(N)cc2)s1,92.4% (inactive),126% (inactive),92.6% (inactive),83.6% (inactive),92.8% (inactive),61.7,123% (inactive),19.1% (inactive),102% (inactive),8% (inactive),2.41% (inactive),2.68% (inactive),0.26% (inactive),100% (inactive),-0.24 (inactive),14% (inactive),0% (inactive)
Cc1nc(N)sc1C(=O)N/N=C/c1ccco1,105% (inactive),107% (inactive),109% (inactive),114% (inactive),115% (inactive),62.5,145% (inactive),-3.77% (inactive),89.3% (inactive),-1% (inactive),-0.95% (inactive),6.36% (inactive),-5.39% (inactive),105% (inactive),0.08 (inactive),-15% (inactive),-4.57% (inactive)
